Bioassay records from PubChem.
Hits are enriched below; roughly 32% of the tested compounds scored in any of these assays.
CYP2C19 inhib – blocks human cytochrome P450 2C19. CYP2C19 Supersomes, luciferin-H EGE luminescence, 30 min. inhibition, % at 5 µM. 96,000 compounds, 21% hits;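 active = CYP2C19 inhibition above a set limit at 5 µM in the primary screen, cut at about 50% in these data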
Target sequence (P33261 whole entry, looked up): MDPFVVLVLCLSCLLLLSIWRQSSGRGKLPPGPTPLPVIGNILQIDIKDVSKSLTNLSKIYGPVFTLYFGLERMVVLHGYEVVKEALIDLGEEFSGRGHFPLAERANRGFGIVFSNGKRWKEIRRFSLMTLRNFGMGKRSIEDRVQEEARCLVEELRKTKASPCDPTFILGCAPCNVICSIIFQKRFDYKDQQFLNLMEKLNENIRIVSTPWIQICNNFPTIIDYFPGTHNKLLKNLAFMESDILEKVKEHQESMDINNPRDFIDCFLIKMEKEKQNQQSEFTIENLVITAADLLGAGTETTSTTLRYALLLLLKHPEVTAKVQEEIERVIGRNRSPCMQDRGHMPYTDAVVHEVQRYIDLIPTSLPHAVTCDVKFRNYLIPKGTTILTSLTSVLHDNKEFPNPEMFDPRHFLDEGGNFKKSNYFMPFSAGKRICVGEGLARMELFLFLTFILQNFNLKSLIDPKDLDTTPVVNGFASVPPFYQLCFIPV
PostGolgi yeast – growth inhibition of a yeast mutant, post-Golgi transport screen; post-Golgi transport phenotypic cell assay; inhibition, % at 10 µM; 98,000 compounds, 0.9% hits;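 also: yeast cells grown in 1536-well plates; yeast grown about 18 h at 30C before absorbance read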
CYP2C19 activ – increases human CYP2C19 enzyme activity; P33261; recombinant CYP2C19, luciferin-H EGE luminescence; stronger effect = higher value; 0 = fully inhibited enzyme, 1 = untreated enzyme; activation factor at 5 µM; 96,000 tested, under 10 active;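 active = activation factor of at least 2 at 5 µM in the primary screen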
PostGolgi ctrl – inhibits growth of the yeast control strain; efflux-deficient yeast background strain, growth absorbance A615, 16 h; inhibition, % at 10 µM; 98,000 compounds, 5% hits; AID 738
CYP2C9 inhib – inhibitors of human CYP2C9; P11712; CYP2C9 Supersomes, luciferin-H conversion, luminescence; inhibition, % at 5 µM; 96,000 compounds, 20% hits;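 active = blocking of liver enzyme CYP2C9 beyond about 50% at 5 µM, limit read from the data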
CYP2C9 activ – increases human cytochrome P450 2C9 activity | recombinant CYP2C9, luciferin-H conversion, luminescence; stronger effect = higher value; factor 1 = untreated enzyme, 0 = blocked | activation factor at 5 µM | 96,000 compounds, 1.4% hits | AID 1024;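 active = activation factor of 2 or more for CYP2C9 at a 5 µM dose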
Hits are given with their value; 0 = inactive; - = not tested or not shown. Rule as the data show it, unless noted: active = inhibition above about 30%; inactive = the rest.

SMILES	CYP2C19 inhib	PostGolgi yeast	CYP2C19 activ	PostGolgi ctrl	CYP2C9 inhib	CYP2C9 activ
COC(=O)CCn1nnc(-c2cccs2)n1	78	0	0	0	0	0
CCN(CC)c1nc(N)c2c(N)nc3c(c2c1C#N)CC(c1ccccc1)O3 (centres undefined)	56.2	0	0	0	82.3	0
O=C(Cc1ccccc1)NCC(=O)OCC(=O)c1cccs1	0	0	0	0	0	0
O=C(OCC(=O)N1CCOCC1)C(c1ccccc1)c1ccccc1	0	0	0	0	0	0
Cc1cc2ccccn2c1C(=O)c1ccc(Cl)cc1	0	0	0	0	0	0
Cc1ccc(N/C=C/C(=O)c2sc(-c3ccccc3)nc2C)cc1	0	0	0	0	0	0
O=C(c1cccc(F)c1)N1CCN(C(=O)c2nn3cccnc3c2Cl)CC1	58	0	0	0	0	0
CC1=C(C(=O)OCc2ccc3c(c2)OCO3)C(c2ccccc2OCc2ccccc2)NC(=O)N1 (centres undefined)	0	0	0	0	99	0
CCOC(=O)Cn1cc(C(=O)OC)c2ccccc21	54	0	0	0	0	0
COc1ccc(N(CC(=O)Nc2ccccc2C(=O)NCc2ccco2)S(C)(=O)=O)cc1	0	0	0	0	84	0
C/C=C/c1ccc(OCCCCn2cncn2)c(OC)c1	75	0	0	31	0	0
CCOC(=O)/C(C(N)=NCCCO)=C(/O)c1ccccc1	0	0	0	0	0	0
O=C(N1CCOCC1)N1CCC(n2nnc3ccccc32)CC1	0	0	0	0	0	0
COc1cccc(CNc2nn[nH]n2)c1OC	0	0	0	0	0	0
COc1ccc(NC(=O)C2CCCCN2S(=O)(=O)c2ccc(F)cc2)cc1 (centres undefined)	68	0	0	0	0	0
CCn1c(N2CCN(C(=S)NCC(C)C)CC2)nc2ccccc21	0	0	0	0	0	0
C=CCN(C(=O)COc1ccccc1)c1nnc(-c2ccncc2)s1	87	0	0	0	52	0
COc1ccccc1-c1cc(C(F)(F)F)n2ncc(S(=O)(=O)c3ccccc3)c2n1	0	0	0	46	97	0
COc1ccccc1-c1nnc(SCc2ccccn2)n1C	0	0	0	0	0	0
O=C(CSc1nnc(-c2ccncc2)n1CC1CCCO1)Nc1cccc(O)c1 (centres undefined)	0	0	0	0	67	0
O=C(CCCc1nc(-c2ccc(Cl)cc2)no1)Nc1cccnc1	52.2	53.6	0	88.3	74.8	0
NC(=O)C1CCN(C(=O)CN(c2cccc(C(F)(F)F)c2)S(=O)(=O)c2ccccc2)CC1	0	0	0	0	0	0
O=[N+]([O-])c1cccc(CN(CCO)Cc2ccccc2)c1	0	0	0	0	0	0
COc1ccc(OC)c(NC(=O)c2c(NC(=O)CNCc3ccco3)sc3c2CCC3)c1	0	0	0	0	65	0
CC(C)NCCOCCOc1ccccc1F	0	0	0	0	0	0
SMILES	CYP2C19 inhib	PostGolgi yeast	CYP2C19 activ	PostGolgi ctrl	CYP2C9 inhib	CYP2C9 activ
Cn1c(=O)c2c(SCC(=O)N3CCOCC3)nc(CC(C)(C)C)nc2n(C)c1=O	-	0	-	0	-	-
Cc1c(NS(=O)(=O)c2ccccc2)cc(Cl)c(O)c1C	99	0	0	0	0	2.5
COc1ccc(Nc2oc(COc3ccccc3F)nc2C#N)cc1	54	0	0	0	60	0
CCCOc1ccc(C(=O)N2CCN(c3ccc(NC(=O)CC)cc3Cl)CC2)cc1	96	0	0	0	86	0
CCn1cc(C(=O)NCc2ccccc2)c(=O)c2cc(F)c(N3CCN(C(=O)c4ccco4)CC3)cc21	53	0	0	0	64	0
COCCCNC(=S)NNC(=S)Nc1ccc(F)cc1F	0	0	0	0	0	0
CCOC(=O)c1cc2sc(C)cc2n1CC(=O)N1CCOCC1	65	0	0	0	0	0
Cc1ccc(NCc2nnc(SCC(=O)OC3CCCCC3)o2)c(C)c1	0	0	0	0	0	0
CC(C)NC(=O)c1cc2c(C(F)(F)F)nn(C)c2s1	0	0	0	0	0	0
COC(=O)CCN(C(=O)c1cccc(OC(C)=O)c1)c1ccccn1	0	0	0	0	0	0
Cc1c(C#N)sc2nc(-c3ccccc3)nc(N3CCCC3)c12	0	0	0	0	0	0
O=C(CCCc1nc(-c2ccccc2Cl)no1)NCc1cccnc1	60.8	0	0	0	0	0
COc1ccc2c(c1)nc(SCC(=O)c1cccs1)n2C	51	0	0	0	0	0
O=C(Nc1cccnc1Cl)c1cc(-c2ccco2)on1	0	0	0	0	0	0
COc1ccc(-n2nc(C(=O)NCC(=O)NCC3CCCO3)c3ccccc3c2=O)cc1 (centres undefined)	0	0	0	0	63	0
Cn1cccc1/C=C1\CCC/C(=C\c2cccn2C)C1=O	0	0	0	41	0	0
CN1CCc2nc3sc(C(=O)C45CC6CC(CC(C6)C4)C5)c(N)c3cc2C1	0	100	0	95	0	0
COc1ccc(-c2nc(C#N)c(N3CCN(c4ccccc4)CC3)o2)cc1	0	0	0	0	0	0
O=C(CSc1nc2ccccc2c(=O)n1CCCO)NCc1ccccc1	0	0	0	0	0	0
COc1ccc(-c2nc(SCC(=O)NCc3ccco3)c(-c3ccccc3)[nH]2)cc1OC	78	0	0	0	65	0
CC1(C)C(=O)C2(CCCC2)C(=O)OC1c1ccco1 (centres undefined)	64	0	0	0	0	0
CCN1CCN(CC(O)COC(C)C)CC1 (centres undefined)	0	0	0	0	0	0
CCCCC(CC)Cn1c2nc3ccccc3nc2c2c(=N)oc(C)nc21 (centres undefined)	0	0	0	72	0	0
COCC(C)NS(=O)(=O)c1ccc(NC(=O)C(Cc2ccccc2)NC(N)=O)cc1 (centres undefined)	0	0	0	0	0	0
COc1cccc(-c2nnc3sc(-c4ccco4)nn23)c1	0	0	0	0	0	0
SMILES	CYP2C19 inhib	PostGolgi yeast	CYP2C19 activ	PostGolgi ctrl	CYP2C9 inhib	CYP2C9 activ
COCC(=O)N1CCN(c2ccc([N+](=O)[O-])cc2)CC1	0	0	0	0	0	0
Cc1cc(N(CC(=O)O)S(C)(=O)=O)ccc1Br	0	0	0	0	0	0
O=S(=O)(c1ccc(Cl)c(C(F)(F)F)c1)N1CCN(CC(O)COCC2CCCO2)CC1 (centres undefined)	0	0	0	0	0	2
COCCNC(C(=O)Nc1cc(Cl)cc(Cl)c1)c1ccccc1 (centres undefined)	54	0	0	0	70	0
Cc1cccc(CN2CCC(C(N)=O)CC2)c1	0	0	0	0	0	0
Cn1c(SCC(=O)N2CCN(Cc3ccccc3)CC2)nnc1-c1ccncc1	0	0	0	0	0	0
CCC1CCCCN1S(=O)(=O)c1ccc(S(=O)(=O)N(Cc2cccs2)C2CC2)cc1 (centres undefined)	69.4	0	0	0	71.3	0
